Laboratory results as given in PubChem BioAssay (NCATS).
Inconclusive results are not listed. The source made the active and inactive calls. The call rests on the fitted dose curve; in most records, active means well fitted cell-killing curve with a large enough effect; inconclusive means small, poorly fitted or top-dose-only effect, or effect the other way; inactive means flat fitted curve, though single readings scatter.

Columns and labels:
Assay in all cases: Primary qHTS to identify gynecologic anti-cancer compounds using libraries of approved drugs and bioactive compounds (AID 1345084); further: nearly all actives have a fitted effect of over 55% in size
Details in all cases: Gynecologic cancer cell panel viability, ATPlite luminescence, 48 h; series mostly up to 57.5 µM
PA-1 = test system: PA-1
Outline: (§1)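 Cells, 1,000 per well, were allowed to settle for 16 h at 37 C before compound addition. Five concentrations were tested for 48 h, and viability was read by ATPlite luminescence after 15 min at room temperature.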

SKOV3 = test system: SKOV3
Outline: as §1

Tov-21-G = test system: Tov-21-G
Outline: as §1

Tov112D = test system: Tov112D
Outline: as §1
On the % scale 0 is the no-effect control and ±100 the full control effect.

Fc1cccc(CN(C2=NCCN2)c2c(Cl)cccc2Cl)c1
inactive: Potency (PA-1) | Potency (SKOV3) | Potency (Tov-21-G) | Potency (Tov112D)

CC(C)Oc1ccc(-c2nc(-c3cccc4c3CCC4NCCC(=O)O)no2)cc1C#N (centres undefined)
inactive: Potency (PA-1) | Potency (SKOV3) | Potency (Tov-21-G) | Potency (Tov112D)

CC1=C2C(=O)C=C(CO[C@@H]3O[C@H](CO)[C@@H](O)[C@H](O)[C@H]3O)[C@@H]2[C@H]2OC(=O)[C@H](C)[C@@H]2CC1
inactive: Potency (PA-1) | Potency (SKOV3) | Potency (Tov-21-G) | Potency (Tov112D)

COc1cc(C2OCC3(O)C(c4ccc(O[C@@H]5O[C@H](CO)[C@@H](O)[C@H](O)[C@H]5O)c(OC)c4)OCC23O)ccc1O (some centres undefined)
inactive: Potency (PA-1) | Potency (SKOV3) | Potency (Tov-21-G) | Potency (Tov112D)

COc1ccc(C2(O)c3ccccc3NC(=O)C2OC)cc1 (centres undefined)
inactive: Potency (PA-1) | Potency (SKOV3) | Potency (Tov-21-G) | Potency (Tov112D)

COc1cc(OC)cc(-c2ccc3c(-c4ccc(F)cc4)[nH]nc3n2)c1
inactive: Potency (PA-1) | Potency (SKOV3) | Potency (Tov-21-G) | Potency (Tov112D)

C/C=C(\C)C(=O)OC1C2(O)CC3=C4CC(=O)OC(c5ccoc5)C4(C)CCC3C(C)(C2=O)C(C(OC(C)=O)C(=O)OC)C1(C)C (centres undefined)
inactive: Potency (PA-1) | Potency (SKOV3) | Potency (Tov-21-G) | Potency (Tov112D)

C=C1CC[C@@]2(OC1)O[C@H]1CC3C4CC=C5C[C@@H](O[C@@H]6O[C@@H](C)[C@H](O)[C@@H](O)[C@H]6O)C[C@@H](O[C@@H]6O[C@H](C)[C@H](O)[C@H](O)[C@H]6O[C@@H]6O[C@@H](C)[C@H](O)[C@@H](O)[C@H]6O)[C@]5(C)C4CC[C@]3(C)[C@H]1[C@@H]2C (some centres undefined)
inactive: activity change, negative = cytotoxicity (PA-1) -0.609% [at 11.6 µM] | activity change, negative = cytotoxicity (SKOV3) -7.76% [at 11.6 µM] | activity change, negative = cytotoxicity (Tov-21-G) -15.7% [at 11.6 µM] | activity change, negative = cytotoxicity (Tov112D) 1.88% [at 11.6 µM]

CC1=CC(=O)C2C(C)(C)CCC[C@]2(C)[C@H]1CC[C@H](C)CC(=O)O (some centres undefined)
inactive: Potency (PA-1) | Potency (SKOV3) | Potency (Tov-21-G) | Potency (Tov112D)

C=C1C(=O)O[C@@H]2CC(C)=C([C@@H](C)CCCOC(C)=O)[C@@H](O)[C@H]12
inactive: Potency (PA-1) | Potency (SKOV3) | Potency (Tov-21-G) | Potency (Tov112D)

O=C(OC1C=C(CO)C2C(OC3OC(CO)C(O)C(O)C3O)OC=CC12O)c1ccc(O)cc1 (centres undefined)
inactive: Potency (PA-1) | Potency (SKOV3) | Potency (Tov-21-G) | Potency (Tov112D)

CN(C)c1ccc(C2O[C@@H](c3ccccc3)C[C@H](c3ccccc3)O2)cc1 (some centres undefined)
inactive: Potency (PA-1) | Potency (SKOV3) | Potency (Tov-21-G) | Potency (Tov112D)

COC(=O)C1=COC(O[C@@H]2O[C@H](CO)[C@@H](O)[C@H](O)[C@H]2O)/C(=C\COC(=O)/C=C/c2ccccc2)C1CC(=O)OCCc1ccc(O)cc1 (some centres undefined)
inactive: Potency (PA-1) | Potency (SKOV3) | Potency (Tov-21-G) | Potency (Tov112D)

C=CC(C)(O)CC/C=C(\C)COC1O[C@H](CO)[C@@H](O)[C@H](O)[C@H]1O (some centres undefined)
inactive: Potency (PA-1) | Potency (SKOV3) | Potency (Tov-21-G) | Potency (Tov112D)

C[C@H]1[C@H](C)C[C@@H](C(=O)O)C2CC[C@]3(C)C(=CC[C@@H]4[C@@]5(C)CC[C@H](O)C(C)(C)[C@@H]5CC[C@]43C)[C@@H]21 (some centres undefined)
inactive: Potency (PA-1) | Potency (SKOV3) | Potency (Tov-21-G) | Potency (Tov112D)

COc1ccc2[nH]c(S(=O)Cc3ncc(C)c(OC)c3C)nc2c1 (centres undefined)
inactive: Potency (PA-1) | Potency (SKOV3) | Potency (Tov-21-G) | Potency (Tov112D)

CC(=O)OCC1=C[C@@H]2OC(=O)C3=CO[C@@H](O[C@@H]4O[C@H](CO)[C@@H](O)[C@H](O)[C@H]4O)[C@H]1[C@@H]32
inactive: Potency (PA-1) | Potency (SKOV3) | Potency (Tov-21-G) | Potency (Tov112D)

C[C@@H]1O[C@@H](O[C@H]2[C@H](O)[C@@H](O[C@@H]3O[C@H](CO)[C@H](O)[C@H](O)[C@H]3O)[C@H](O[C@H]3CC[C@@]4(C)C(CC[C@]5(C)C4CC=C4[C@@H]6CC(C)(C)CC[C@]6(C(=O)O[C@@H]6O[C@H](CO)[C@@H](O)[C@H](O)[C@H]6O)CC[C@]45C)C3(C)C)O[C@@H]2C(=O)O)[C@H](O)[C@H](O)[C@H]1O (some centres undefined)
inactive: activity change, negative = cytotoxicity (PA-1) 7.27% [at 11.6 µM] | activity change, negative = cytotoxicity (SKOV3) -3.61% [at 11.6 µM] | activity change, negative = cytotoxicity (Tov-21-G) 8.52% [at 11.6 µM] | activity change, negative = cytotoxicity (Tov112D) 3% [at 11.6 µM]

CCC(C)/C=C(C)/C=C/C1=CC2=CC(=O)C(C)(O)C(OC(C)=O)C2CO1 (centres undefined)
inactive: Potency (PA-1) | Potency (SKOV3) | Potency (Tov-21-G) | Potency (Tov112D)

Cc1ncc([N+](=O)[O-])n1C[C@H](O)CN1CCOCC1
inactive: Potency (PA-1) | Potency (SKOV3) | Potency (Tov-21-G) | Potency (Tov112D)

C/C(=C\CCC1(C)C2CC3C(C2)C31C)C(=O)O (centres undefined)
inactive: Potency (PA-1) | Potency (SKOV3) | Potency (Tov-21-G) | Potency (Tov112D)
